Source: PubChem BioAssay (University of Kansas High Throughput Screening Laboratory)
Rows were chosen to be rich in hits. Some 3.6% of all compounds tested hit in one or more screens of this group.
mHTT CaM bind: mHTT-calmodulin interaction abrogation; P42858; AlphaScreen His-mHTT/GST-CaM binding, luminescence; inhibition, % at 15 µM; 190,000 compounds, 3.6% hits
Target sequence (P42858 whole entry, looked up, change not shown): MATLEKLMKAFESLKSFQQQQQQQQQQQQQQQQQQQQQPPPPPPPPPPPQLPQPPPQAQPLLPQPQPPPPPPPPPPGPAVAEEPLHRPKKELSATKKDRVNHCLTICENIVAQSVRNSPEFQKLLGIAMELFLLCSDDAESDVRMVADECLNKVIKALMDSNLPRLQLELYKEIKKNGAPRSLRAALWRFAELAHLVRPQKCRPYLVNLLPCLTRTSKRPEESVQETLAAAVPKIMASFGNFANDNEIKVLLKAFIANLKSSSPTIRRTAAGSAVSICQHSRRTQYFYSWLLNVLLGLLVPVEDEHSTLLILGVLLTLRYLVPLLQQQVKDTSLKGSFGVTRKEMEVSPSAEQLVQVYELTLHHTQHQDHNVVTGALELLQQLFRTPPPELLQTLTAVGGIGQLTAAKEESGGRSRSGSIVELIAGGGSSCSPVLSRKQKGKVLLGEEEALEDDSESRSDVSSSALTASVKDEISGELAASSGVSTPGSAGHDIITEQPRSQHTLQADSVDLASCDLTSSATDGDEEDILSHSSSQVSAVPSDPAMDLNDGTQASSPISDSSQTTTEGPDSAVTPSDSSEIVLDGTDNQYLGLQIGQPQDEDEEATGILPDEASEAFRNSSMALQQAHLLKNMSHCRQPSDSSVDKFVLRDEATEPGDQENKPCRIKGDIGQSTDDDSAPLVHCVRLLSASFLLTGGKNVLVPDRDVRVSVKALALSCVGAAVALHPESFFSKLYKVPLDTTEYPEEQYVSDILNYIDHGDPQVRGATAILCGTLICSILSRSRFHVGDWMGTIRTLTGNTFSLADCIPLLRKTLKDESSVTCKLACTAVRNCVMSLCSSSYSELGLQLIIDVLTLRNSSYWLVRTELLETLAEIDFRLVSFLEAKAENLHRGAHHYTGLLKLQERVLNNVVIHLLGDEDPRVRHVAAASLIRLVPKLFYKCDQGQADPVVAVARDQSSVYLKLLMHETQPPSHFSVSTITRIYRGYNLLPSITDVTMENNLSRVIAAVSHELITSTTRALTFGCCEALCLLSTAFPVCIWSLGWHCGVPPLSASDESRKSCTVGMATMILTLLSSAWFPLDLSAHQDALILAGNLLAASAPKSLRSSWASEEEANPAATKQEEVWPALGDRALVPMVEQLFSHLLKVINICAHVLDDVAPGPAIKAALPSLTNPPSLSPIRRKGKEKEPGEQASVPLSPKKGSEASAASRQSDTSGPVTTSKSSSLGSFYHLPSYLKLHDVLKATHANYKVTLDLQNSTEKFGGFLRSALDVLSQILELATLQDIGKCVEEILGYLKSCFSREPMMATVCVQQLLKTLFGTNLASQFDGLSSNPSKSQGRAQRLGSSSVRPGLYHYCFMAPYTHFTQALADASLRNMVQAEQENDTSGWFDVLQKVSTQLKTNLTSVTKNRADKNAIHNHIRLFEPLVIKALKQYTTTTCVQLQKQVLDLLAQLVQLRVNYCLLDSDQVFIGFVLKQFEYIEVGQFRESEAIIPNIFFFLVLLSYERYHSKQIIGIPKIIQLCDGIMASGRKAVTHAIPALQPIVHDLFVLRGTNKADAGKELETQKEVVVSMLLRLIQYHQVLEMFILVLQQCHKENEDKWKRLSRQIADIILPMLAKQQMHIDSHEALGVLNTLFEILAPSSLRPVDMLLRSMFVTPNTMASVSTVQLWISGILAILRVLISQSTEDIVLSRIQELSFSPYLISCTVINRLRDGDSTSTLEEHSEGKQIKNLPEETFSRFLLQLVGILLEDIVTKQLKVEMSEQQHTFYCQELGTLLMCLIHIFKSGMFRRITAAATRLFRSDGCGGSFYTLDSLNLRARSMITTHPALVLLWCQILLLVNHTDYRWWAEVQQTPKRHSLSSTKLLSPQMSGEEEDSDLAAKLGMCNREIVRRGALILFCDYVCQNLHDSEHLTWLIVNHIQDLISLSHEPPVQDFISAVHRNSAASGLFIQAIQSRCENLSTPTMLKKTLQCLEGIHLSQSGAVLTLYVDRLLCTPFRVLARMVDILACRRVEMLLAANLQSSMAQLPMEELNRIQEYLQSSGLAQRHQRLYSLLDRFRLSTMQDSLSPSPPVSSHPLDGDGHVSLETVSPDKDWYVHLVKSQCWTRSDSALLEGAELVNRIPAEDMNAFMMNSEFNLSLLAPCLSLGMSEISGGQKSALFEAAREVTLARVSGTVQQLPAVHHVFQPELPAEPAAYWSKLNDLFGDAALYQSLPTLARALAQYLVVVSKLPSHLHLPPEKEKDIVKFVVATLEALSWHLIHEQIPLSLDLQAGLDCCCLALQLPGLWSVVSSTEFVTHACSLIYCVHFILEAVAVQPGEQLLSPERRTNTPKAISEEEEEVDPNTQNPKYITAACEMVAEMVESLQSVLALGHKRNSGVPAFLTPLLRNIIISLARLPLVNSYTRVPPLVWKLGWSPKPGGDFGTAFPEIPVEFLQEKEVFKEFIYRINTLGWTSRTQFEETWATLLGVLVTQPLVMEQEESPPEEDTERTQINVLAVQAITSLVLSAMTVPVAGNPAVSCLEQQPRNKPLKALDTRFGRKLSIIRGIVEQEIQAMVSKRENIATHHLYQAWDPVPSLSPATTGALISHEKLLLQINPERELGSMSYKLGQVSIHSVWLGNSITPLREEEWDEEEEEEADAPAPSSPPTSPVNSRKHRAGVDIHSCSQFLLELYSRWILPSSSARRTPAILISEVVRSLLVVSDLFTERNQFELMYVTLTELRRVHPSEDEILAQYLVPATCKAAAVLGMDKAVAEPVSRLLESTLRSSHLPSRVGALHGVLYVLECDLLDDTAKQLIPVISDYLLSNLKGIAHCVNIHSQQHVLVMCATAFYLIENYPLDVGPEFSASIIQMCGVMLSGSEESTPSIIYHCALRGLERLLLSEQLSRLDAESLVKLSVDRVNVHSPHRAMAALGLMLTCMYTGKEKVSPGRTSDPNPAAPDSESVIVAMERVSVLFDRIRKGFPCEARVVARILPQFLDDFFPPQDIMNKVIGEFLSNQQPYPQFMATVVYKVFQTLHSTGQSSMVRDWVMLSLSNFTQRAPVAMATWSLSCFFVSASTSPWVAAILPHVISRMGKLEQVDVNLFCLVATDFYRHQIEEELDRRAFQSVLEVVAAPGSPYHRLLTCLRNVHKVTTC
Pf apPOL inh: Pf-apPOL DNA polymerase inhibition | 210,000 compounds, 0.25% hits | Recombinant Pf-apPOL, molecular beacon fluorescence, 1.5 h | inhibition, % at 10 µM
A number is an active result; i = inactive; nt = not tested or not shown; + = active, no number. Rule as the data show it: active = inhibition above about 50%; inactive = the rest.

SMILES	mHTT CaM bind	Pf apPOL inh
O=c1ccc2cc(N=Cc3ccc(C=Nc4ccc5oc(=O)ccc5c4)cc3)ccc2o1	i	i
O=C1OCCN1C(=O)[C@H]1[C@H](c2ccc(Cl)cc2)C(c2cccc(Cl)c2)=NN1c1ccccc1	i	i
CCc1ccc(N2CC(C(=O)NCc3cccc(F)c3)CC2=O)cc1 (centres undefined)	i	i
CCCN1C(=O)c2cccnc2Sc2cc(C(=O)N3CCOCC3)ccc21	i	i
Cc1cccc(NCc2ccc3c(c2)OCO3)c1	i	i
COc1ccc(-c2nc(-c3ccc(F)cc3)c[n+]3ccc4cc(OC)c(OC)cc4c23)cc1OC	78	nt
CCC(C(=O)O)N1C(=O)C(=Cc2ccc(O)c(OC)c2)SC1=S (centres undefined)	i	i
Cc1ccc(NC(=O)c2cn(C)c(=O)c3ccccc23)c(Br)c1	i	i
Cc1ccc(C=C2Oc3cc(OS(C)(=O)=O)ccc3C2=O)o1	i	i
Cc1ccc(Nc2nccc(C3CCCN(C(=O)Cc4cccs4)C3)n2)cc1 (centres undefined)	63.2	i
COc1ccc(-c2csc(Nc3cccc(O)c3)n2)cc1OC	67.5	i
O=C(NC(N1CCOCC1)C(Cl)(Cl)Cl)c1cccc([N+](=O)[O-])c1 (centres undefined)	i	i
COc1ccc(-c2cc(-c3cccs3)nc(SCC(N)=O)c2C#N)cc1OC	i	i
COc1ccc(C(=O)NCCc2ccc(OC)c(OC)c2)c(OC)c1	i	i
O=C(c1ccco1)N(CCCn1ccnc1)c1nc2c(Cl)cccc2s1	i	i
COc1ccc(C(=O)N2CCCCCC2)cc1OC	i	i
CC1=CC(=O)C(C(C)C)=C/C1=N\OC(=O)c1ccccc1C	i	i
O=C(c1ccc2nc[nH]c2c1)N1CCc2c(nc3cc(-c4ccccc4Cl)[nH]n3c2=O)C1	i	i
CCC(CC)NC(=O)c1ccc2[nH]c3c(c2c1)CN(C(C)=O)CC3	i	i
CCOc1ccc(NS(=O)(=O)c2ccc(C)cc2)c([N+](=O)[O-])c1	i	i
CC1=C(C#N)C(c2cccs2)C(C#N)=C(C)N1	nt	i
CC(C)CC(C(=O)O)N1C(=O)C(=Cc2ccco2)SC1=S (centres undefined)	i	i
COc1cccc(C2=NC(C)(C)NC(c3cc(Br)ccc3O)C2)c1 (centres undefined)	100	i
COc1ccc(/C=C2/N=C(c3ccc(Cl)c(Cl)c3)OC2=O)cc1OC	i	i
Clc1ccc2c(c1)SS(Cl)=N2 (centres undefined)	55.2	nt
SMILES	mHTT CaM bind	Pf apPOL inh
COc1ccc(NC(=O)N2CCc3c(nc4cc[nH]n4c3=O)C2)cc1	i	i
Cc1cc([N+](=O)[O-])ccc1NC(=O)Cc1ccc(Cl)cc1	i	i
Cc1ccc(S(=O)(=O)N2CCc3nc(NC(=O)c4cccnc4)sc3C2)cc1	i	i
CN(C)c1ccc(/C=C2\SC(=O)N(CNc3cccc(Cl)c3)C2=O)cc1	i	i
COc1cccc(C(=O)Nc2nc3c(s2)CN(Cc2ccccc2)CC3)c1OC	i	i
O=C(NCc1ccc(F)c(Cl)c1)C1CCN(c2cncnc2N2CCCC2)CC1	90	i
Cc1ccc(C2C3=C(Nc4ncnn42)c2ccccc2OC3c2ccc(F)cc2)cc1 (centres undefined)	51	i
Cc1cccc(C2=NN(c3ccc(Br)cc3)[C@@H](C(=O)N3CCOC3=O)[C@@H]2c2ccc(Cl)cc2)c1	79.7	i
COc1ccc(NC(=O)CSc2nnc(NC(=O)c3ccccc3Cl)s2)c([N+](=O)[O-])c1	i	i
C=CCc1cc(OC)c(O)c(-c2cc(CC=C)cc(OC)c2O)c1	61.0	i
COc1cc(/C=C2/C(=O)N(c3cccc(Br)c3)N=C2C)ccc1OC(C)C	i	i
COc1cccc(C(=O)NCCCc2ccc(N(C)C)cc2)c1OC	i	i
CC1CCN(c2ncc3c(n2)CCC(C(=O)NCc2nc4ccccc4n2C)C3)CC1 (centres undefined)	i	i
CCCCC[C@H](C)N1C[C@@H](COCc2ccccc2)Oc2cc(N3CCC[C@H]3CO)ccc2S1(=O)=O	i	i
COCC(=O)NC1CCc2[nH]c3c(C)cccc3c2C1 (centres undefined)	i	i
CCOc1ccc(C2C(=O)N(C3CCCCC3)CC(=O)N2Cc2ccccc2Cl)cc1OC (centres undefined)	58	i
CCOC(=O)C(C)Oc1ccc2c(c1)OC(=Cc1cccc(C)c1)C2=O (centres undefined)	i	i
COc1ccc(C2CC(c3cccc(Br)c3)Nc3ncnn32)cc1 (centres undefined)	i	i
S=c1[nH]nc(-c2ccccn2)n1/N=C/C=C/c1ccco1	+	nt
O=C(Nc1ccccc1C(F)(F)F)N1CCC2(CC1)Nc1cc(F)ccc1-n1cccc12	i	i
CC(C(=O)O)N1C(=O)C(=CC=Cc2ccco2)SC1=S (centres undefined)	i	91
CCOC1=NN(c2ccc([N+](=O)[O-])cc2)C(=O)/C1=C/c1ccc(Cl)c(Cl)c1	i	i
Cc1ccc(OCC(O)CNC(C)(C)C)cc1C (centres undefined)	i	i
Cc1ccc(S(=O)(=O)c2nc(-c3ccc(Cl)cc3)oc2N2CCOCC2)cc1	i	i
O=C(c1ccccc1)N1CCc2sc(C(=O)N3CCCCC3)cc2C1	i	i
SMILES	mHTT CaM bind	Pf apPOL inh
CCCCn1c(-c2ccc(S(=O)(=O)N3CCOCC3)cc2)csc1=Nc1ccccc1	i	i
Cc1cc(C)cc(C(=O)N2CCC(n3c(-c4ccco4)nc4cccnc43)C2)c1 (centres undefined)	i	i
O=c1[nH]c2ccc(N=Cc3cc(O)ccc3Br)cc2[nH]1	i	i
Cc1ccc(CNc2cc(-n3ccnc3)ncn2)cc1	i	i
Oc1ccccc1C1=NNC(c2ccc(Br)cc2)C1 (centres undefined)	57	i
COc1ccc(C2Nc3ccccc3NC3=C2C(=O)CC(c2ccccc2)C3)cc1 (centres undefined)	i	i
COc1cc(OC)cc(N2CCN(Cc3ccc(F)cc3)C(C)C2=O)c1 (centres undefined)	78.6	i
COc1ccccc1NC(=O)c1nn(C)cc1Br	i	61.2
O=C(Cc1ccc(F)cc1)NCCOc1ccc(-c2ccco2)nn1	i	i
COc1cc(C)c(C)cc1S(=O)(=O)NCCCc1ccc(N(C)C)cc1	56.8	i
Cc1cc(=O)[nH]c(-n2nc(C)cc2NC(=O)C(=O)NCc2cccs2)n1	i	i
COc1ccc(C(=O)Nc2ccc(Br)cc2F)cc1OC	i	i
O=C(NC1CCN(Cc2ccccc2)CC1)c1cn2cc(Cl)ccc2n1	i	i
COc1ccc(C2CC(=O)C3=C(C2)Nc2ccccc2NC3c2ccc(C(F)(F)F)cc2)cc1 (centres undefined)	53.0	i
O=c1/c(=C/c2cccc(Br)c2)sc2nc3ccccc3n12	i	i
CSc1ccc(C=Nc2c(-c3ccco3)nc3ccccn23)cc1	80.0	i
CCC1(CC)OC(c2cccc([N+](=O)[O-])c2)Nc2ccccc21 (centres undefined)	i	i
Cc1cc(S(=O)(=O)Cc2ccc(NC(=O)NC(=O)c3ccccc3Cl)cc2)c(C)cc1Cl	nt	i
O=C1NN(c2ccccc2)C(=O)/C1=C/c1cccc(Br)c1	54.0	i
